Here are results for 6 compounds from PubChem BioAssay (EPA / NIEHS).

Calls of active or inactive are those of the source. Rule for the calls: active = hit-call score of the fitted dose curve at least 0.9, where 1 is the maximum; inactive = score below 0.9.

The AC50 is the concentration giving half of the maximal activity seen.

Read-out in assay [1]: Vascular endothelial growth factor receptor 2 (Homo sapiens) (UniProt P35968)
Kind of assay: BSK_4H_VEGFRII: BioMAP Diversity Plus: 4H Assay for Vascular endothelial growth factor receptor 2 (VEGFR2) Biomarker Activity (AID 2283031). The settings on record: primary human endothelial cells (HUVEC); actives raise or lower the signal. The method in brief: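 In this multiplexed HUVEC system, biomarker ELISA was performed after 24 h chemical exposure. Parallel SRB staining (TCA fixation, 560 nm) tracked cytotoxicity; DMSO served as baseline.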

Read-out in assay [2]: Human Leukocyte Antigen - DR isotype (HLADR), HLA-DRA (gene 3122)
Kind of assay: BSK_BE3C_HLADR: BioMAP Diversity Plus: BE3C Assay for Human Leukocyte Antigen - DR isotype (HLADR) Biomarker Activity (AID 2283032). The settings on record: primary human bronchial epithelial cells; actives raise or lower the signal. In short, it runs like this: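 Chemicals are dosed onto BE3C bronchial epithelial cultures of human origin and left 24 h. HLA-DR is then measured by ELISA, and the endpoint is fitted in both directions using DMSO as the activity baseline.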

Read-out in assay [3]: Vascular cell adhesion molecule 1 (VCAM1), VCAM1 (gene 7412)
Kind of assay: BSK_4H_VCAM1: BioMAP Diversity Plus: 4H Assay for Vascular cell adhesion molecule 1 (VCAM1) Biomarker Activity (AID 2283033).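 For outcome: cell-surface VCAM-1 protein measured by ELISA.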 The settings on record: primary human endothelial cells (HUVEC); actives raise or lower the signal. The method in brief: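 Chemicals are added to primary human umbilical vein endothelial cells. After 24 h, VCAM-1 levels are measured by ELISA. Values come from bidirectional fitting referenced to DMSO.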

Read-out in assay [4]: Interferon-gamma inducible Protein 10 (IP10), CXCL10 (gene 3627)
Kind of assay: BSK_BE3C_IP10: BioMAP Diversity Plus: BE3C Assay for Interferon-gamma inducible Protein 10 (IP10) Biomarker Activity (AID 2283034). The settings on record: primary human bronchial epithelial cells; actives raise or lower the signal. The method in brief: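 IP-10 quantified by ELISA serves as the endpoint. Cells: primary human bronchial epithelium, read 24 h after compound addition. Activity is derived by bidirectional fitting with DMSO as negative control.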

Read-out in assay [5]: Monokine induced gamma interferon (MIG), CXCL9 (gene 4283)
Kind of assay: BSK_BE3C_MIG: BioMAP Diversity Plus: BE3C Assay for Monokine induced gamma interferon (MIG) Biomarker Activity (AID 2283035).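 For outcome: MIG protein measured by ELISA in BE3C cultures after 24 h of dosing.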 The settings on record: primary human bronchial epithelial cells; actives raise or lower the signal. The method in brief: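 ELISA quantified MIG after 24 h exposure of primary bronchial epithelial cultures, analysed in both directions relative to DMSO. Cytotoxicity tracked in parallel cultures by sulforhodamine B staining.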

Read-out in assay [6]: Transforming growth factor beta 1 (TGFb1), TGFB1 (gene 7040)
Kind of assay: BSK_BE3C_TGFb1: BioMAP Diversity Plus: BE3C Assay for Transforming growth factor beta 1 (TGFb1) Biomarker Activity (AID 2283036;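 for outcome: TGF-b1 protein level measured by ELISA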). The settings on record: primary human bronchial epithelial cells; actives raise or lower the signal. The method in brief: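 Bronchial epithelial primary cells are treated with test chemical, then TGF-b1 is quantified by ELISA after 24 hours. Values derive from bidirectional fitting against DMSO, with cytotoxicity checked by SRB staining in parallel cultures.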

Read-out in assay [7]: Plasminogen activator inhibitor-1 (PAI1), SERPINE1 (gene 5054)
Kind of assay: BSK_BE3C_PAI1: BioMAP Diversity Plus: BE3C Assay for Plasminogen activator inhibitor-1 (PAI1) Biomarker Activity (AID 2283037). The settings on record: primary human bronchial epithelial cells; actives raise or lower the signal. The method in brief:
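Values derive from bidirectional fitting against DMSO baseline of PAI-1 levels, measured by ELISA in human bronchial epithelial cells 24 h after compound addition.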

Read-out in assay [8]: urokinase plasminogen activator (uPA), PLAU (gene 5328)
Kind of assay: BSK_BE3C_uPA: BioMAP Diversity Plus: BE3C Assay for urokinase plasminogen activator (uPA) Biomarker Activity (AID 2283038).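 For outcome: uPA protein level quantified by ELISA in cell cultures; uPA read one day after compound addition.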 The settings on record: primary human bronchial epithelial cells; actives raise or lower the signal. In short, it runs like this:
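Using confluent primary human lung bronchial epithelial cultures, we dosed chemicals, waited 24 h, then ran a uPA ELISA, fitting bidirectionally against DMSO.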

Read-out in assay [9]: Urokinase-type plasminogen activator receptor (uPAR), PLAUR (gene 5329)
Kind of assay: BSK_BE3C_uPAR: BioMAP Diversity Plus: BE3C Assay for Urokinase-type plasminogen activator receptor (uPAR) Biomarker Activity (AID 2283039).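 For outcome: uPAR protein level measured by ELISA on the cells; cells exposed to compound for one day before measurement.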 The settings on record: primary human bronchial epithelial cells; actives raise or lower the signal. In short, it runs like this: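 Steps: dose human primary bronchial epithelial cells, incubate 24 h, measure uPAR by ELISA, then fit gain- or loss-of-signal response bidirectionally relative to DMSO.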

Read-out in assay [10]: Interleukin-6 (IL6), IL6 (gene 3569)
Kind of assay: BSK_CASM3C_IL6: BioMAP Diversity Plus: CASM3C Assay for Interleukin-6 (IL6) Biomarker Activity for (AID 2283040). The settings on record: primary human coronary artery smooth muscle cells; actives raise or lower the signal.

Read-out in assay [11]: Tissue plasminogen activator (tPA), PLAT (gene 5327)
Kind of assay: BSK_BE3C_tPA: BioMAP Diversity Plus: BE3C Assay for Tissue plasminogen activator (tPA) Biomarker Activity (AID 2283041).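 For outcome: tPA level quantified by ELISA one day after compound addition.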 The settings on record: primary human bronchial epithelial cells; actives raise or lower the signal. The method in brief:
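Gain- or loss-of-signal in tPA, measured by ELISA, derived by bidirectional fitting against DMSO. Cells: human primary bronchial epithelial; read at 24 h after chemical dosing.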

Read-out in assay [12]: Interleukin-8 (IL8), CXCL8 (gene 3576)
Kind of assay: BSK_CASM3C_IL8: BioMAP Diversity Plus: CASM3C Assay for Interleukin-8 (IL8) Biomarker Activity (AID 2283042).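 Note: IL-8 protein level quantified by ELISA.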 The settings on record: primary human coronary artery smooth muscle cells; actives raise or lower the signal.

Read-out in assay [13]: Human Leukocyte Antigen - DR isotype (HLADR), HLA-DRA (gene 3122)
Kind of assay: BSK_CASM3C_HLADR: BioMAP Diversity Plus: CASM3C Assay for Human Leukocyte Antigen - DR isotype (HLADR) Biomarker Activity (AID 2283043).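 Note: cell-surface HLA-DR protein level quantified by ELISA.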 The settings on record: primary human coronary artery smooth muscle cells; actives raise or lower the signal.

Read-out in assay [14]: Macrophage colony-stimulating factor (MCSF), CSF1 (gene 1435)
Kind of assay: BSK_CASM3C_MCSF: BioMAP Diversity Plus: CASM3C Assay for Macrophage colony-stimulating factor (MCSF) Biomarker Activity (AID 2283044).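 Note: M-CSF protein amount quantified by ELISA after 24 h exposure.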 The settings on record: primary human coronary artery smooth muscle cells; actives raise or lower the signal.

Read-out in assay [15]: Low-density lipoprotein receptor (LDLR), LDLR (gene 3949)
Kind of assay: BSK_CASM3C_LDLR: BioMAP Diversity Plus: CASM3C Assay for Low-density lipoprotein receptor (LDLR) Biomarker Activity (AID 2283045).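 Note: LDLR protein level on the cell surface quantified by ELISA.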 The settings on record: primary human coronary artery smooth muscle cells; actives raise or lower the signal.

Read-out in assay [16]: Monocyte Chemoattractant Protein-1 (MCP1), CCL2 (gene 6347)
Kind of assay: BSK_CASM3C_MCP1: BioMAP Diversity Plus: CASM3C Assay for Monocyte Chemoattractant Protein-1 (MCP1) Biomarker Activity (AID 2283046).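 Note: MCP-1 level quantified by ELISA 24 h after dosing.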 The settings on record: primary human coronary artery smooth muscle cells; actives raise or lower the signal.

Assay [17] can be described thus: BSK_CASM3C_Proliferation: Cell Proliferation Assessment in the BioMAP Diversity Plus: CASM3C Assay (AID 2283047).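 Note: sulforhodamine B total protein stain as relative cell number at 560 nm; sub-confluent cells exposed 48 h before staining; fitted both ways against DMSO so gain or loss of cell number.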 The settings on record: primary human coronary artery smooth muscle cells.
Read-out in assay [18]: Monokine induced gamma interferon (MIG), CXCL9 (gene 4283)
Kind of assay: BSK_CASM3C_MIG: BioMAP Diversity Plus: CASM3C Assay for Monokine induced gamma interferon (MIG) Biomarker Activity (AID 2283048).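 Note: MIG protein level measured by ELISA.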 The settings on record: primary human coronary artery smooth muscle cells; actives raise or lower the signal.

Read-out in assay [19]: serum amyloid A (SAA), SAA1 (gene 6288)
Kind of assay: BSK_CASM3C_SAA: BioMAP Diversity Plus: CASM3C Assay for serum amyloid A (SAA) Biomarker Activity (AID 2283049).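 Note: SAA protein level quantified by ELISA.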 The settings on record: primary human coronary artery smooth muscle cells; actives raise or lower the signal.

A short description of assay [20]: BSK_CASM3C_SRB: Viability Assessment in the BioMAP Diversity Plus: CASM3C Assay (AID 2283050).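 Note: total protein by SRB staining as cytotoxicity measure in parallel cultures.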 The settings on record: primary human coronary artery smooth muscle cells.

On to `ClC1=C(Cl)[C@]2(Cl)[C@@H]3[C@H]4C[C@H]([C@@H]5O[C@H]45)[C@@H]3[C@@]1(Cl)C2(Cl)Cl`, for which the outcome in assay [1], in assay [2], in assay [3], in [4], in [5] and in assay [6] was inactive. In addition, the result in assay [7], in assay [8], in [9], in assay [10], in assay [11] and in [12] was inactive. In addition, the outcome in assay [13], in assay [14], in [15], in [16], in assay [17] and in [18] was inactive. In addition, the result in assay [19] and in assay [20] was inactive.
Regarding `CC(c1ccc(O)cc1)(c1ccc(O)cc1)c1ccc(O)cc1`, the result in assay [1], in [10], in assay [12], in [15] and in assay [19] was inactive. Further, the AC50 in [2] is 2.08 µM (active); in [3] it was 24 µM (active); in [4] it was 2.57 µM (active); in assay [5], 2.2 µM (active); in assay [6], 1.92 µM (active); in assay [7], 3.29 µM (active). Also, the AC50 in assay [8] is 3.25 µM (active); in assay [9] it was 2.4 µM (active); in assay [11], 3.85 µM (active); in assay [13] it was 4.44 µM (active); in [14] it was 3.11 µM (active); in [16], 5.43 µM (active). Besides, the AC50 in assay [17] is 27.2 µM (active); in assay [18], 5.35 µM (active); in assay [20] it was 4.79 µM (active).
Consider `Clc1ccc(Cl)cc1`, for which the result in assay [1], in assay [2], in [3], in assay [4], in assay [5] and in [6] was inactive. For the same compound, the result in assay [7], in assay [8], in [9], in assay [10], in [11] and in [12] was inactive. In addition, the result in assay [13], in assay [14], in [15], in [16], in assay [17] and in [18] was inactive. The outcome in assay [19] and in assay [20] was inactive.
For the compound `O=C(N[C@H]1CN2CCC1CC2)c1cc2ccoc2cn1`, the outcome in assay [1], in assay [2], in assay [3], in [4], in assay [5] and in assay [6] was inactive. In addition, the result in assay [7], in [8], in assay [9], in [10], in assay [11] and in assay [12] was inactive. The outcome in [13], in assay [14], in assay [15], in assay [16], in [17] and in assay [18] was inactive. The result in assay [19] and in assay [20] was inactive.
As for `Cc1ccccc1CO[C@@H]1C[C@@]2(C(C)C)CC[C@]1(C)O2`, the outcome in assay [1], in assay [2], in [3], in [4], in assay [5] and in [6] was inactive. In addition, the outcome in [7], in assay [9], in assay [10], in assay [11], in [12] and in [13] was inactive. The result in assay [14], in [15], in [16], in assay [17], in assay [18] and in assay [19] was inactive. The outcome in assay [20] was inactive. Also, the concentration at half-maximal activity (AC50) in [8] is 11.2 µM (active).
In the case of `CC(C)(O)C(=O)Nc1ccc([N+](=O)[O-])c(C(F)(F)F)c1`, the result in [1], in [2], in assay [3], in [5], in [6] and in assay [7] was inactive. Further, the result in assay [8], in [9], in [11], in [12], in assay [13] and in assay [14] was inactive. In addition, the result in assay [15], in assay [16], in [17], in assay [18], in [19] and in [20] was inactive. The AC50 in assay [4] is 24.6 µM (active); in assay [10], 29.1 µM (active).
